Activity calls are given as the source filed them. Rule for the calls: active = hit-call score of the fitted dose curve at least 0.9, where 1 is the maximum; inactive = score below 0.9.
Assay: ATG_CMV_CIS: Attagene CIS-FACTORIAL HepG2 Assay for human CMV (Internal Marker) (AID 2282928);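 note: endpoint acts as a background internal control marker rather than a target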
Details: HepG2 CMV promoter reporter, transcription factor profiling; actives raise or lower the signal
How it was run: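 HepG2 cells transiently transfected with multiple cis-regulated reporter units; 24 h compound exposure. Reporter mRNA quantified by RT-PCR, 6-FAM primer-extension labeling, HpaI digestion and capillary electrophoresis; bidirectional fitting against DMSO baseline.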

| SMILES | outcome |
| --- | --- |
| O=C(O)c1ccc2c(c1)C(=O)OC2=O | inactive |
| CC(C)(c1ccccc1)c1ccc(Nc2ccc(C(C)(C)c3ccccc3)cc2)cc1 | inactive |
| CCCC(C)C(=O)OCC (centres undefined) | inactive |
| NC(=O)Nc1ccccc1 | inactive |
| CC1=CCC(C(C)C)C=C1 (centres undefined) | inactive |
| CCN(CC)c1cccc(C)c1 | inactive |
| CC(=O)OC/C=C(/C)CCC=C(C)C | inactive |
| O=C(O)c1cc(O)c2ccccc2c1O | inactive |

Assay: ATG_DR4_LXR_CIS: Attagene CIS-FACTORIAL HepG2 Assay for human Liver X Receptor (LXR), DR4 submotif (AID 2282929)
Details: HepG2 Attagene DR4 cis-reporter, mRNA transcription; actives raise or lower the signal
How it was run: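 Readout: reporter transcript fluorescence after RT-PCR and capillary electrophoresis, fitted bidirectionally against DMSO controls. Human HepG2 liver cells carried transiently transfected multiplexed reporter constructs; endogenous transcription factor activity measured 24 h post-dosing.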

| SMILES | outcome | AC50 |
| --- | --- | --- |
| O=S(=O)(O)c1ccc(N=Nc2c(O)ccc3ccccc23)cc1 | inactive |  |
| CC1(C)[C@@H]2CC[C@@]1(C)C(=O)C2 | inactive |  |
| Cc1ccc(C)c(OCCCC(C)(C)C(=O)O)c1 | inactive |  |
| COc1ccc(C(=O)/C(Br)=C\C(=O)O)cc1 |  | 27.8 µM (active) |
| C/C=C/C=C/CCCCCCCO |  | 183 µM (active) |
| CCCCCCCCCCCC(C)=O |  | 136 µM (active) |
| CC(=O)OCC=C(C)C | inactive |  |
| CCCC=C(C=O)CC | inactive |  |
| CCc1cccc(C)c1N | inactive |  |
| CCCCCCCCCCCCC | inactive |  |
| COCC(=O)O | inactive |  |
| CCC1COC(=O)O1 (centres undefined) | inactive |  |
| CCCC1CCCC(=O)O1 (centres undefined) | inactive |  |
| C[Si](C)(C)N[Si](C)(C)C | inactive |  |
| CCCC(CC)c1ccccc1 (centres undefined) | inactive |  |
| CC(=O)OC1CCCCC1 | inactive |  |
| CCCCCC(=O)OCC | inactive |  |
| CC1CC(=O)CC(C)(C)C1 (centres undefined) | inactive |  |
| CC(C)(C)NC(=O)[C@H]1CC[C@H]2[C@@H]3CC[C@H]4NC(=O)C=C[C@]4(C)[C@H]3CC[C@]12C | inactive |  |
| CCC1(C)C(=O)N(Cl)C(=O)N1Cl (centres undefined) | inactive |  |
| CC/C=C\CCOC(=O)c1ccccc1O | inactive |  |
